In general, AC50 refers to the concentration at which the activity in the assay is half-maximal.

Results filed as inconclusive are left out. The source made the active and inactive calls. The calls were made as follows: active = hit-call score of the fitted dose curve at least 0.9, where 1 is the maximum; inconclusive = response in the unintended direction; inactive = score below 0.9.

This experiment can be described thus: ATG_XTT_Cytotoxicity: Cytotoxicity Assessment in the Attagene TRANS-FACTORIAL HepG2 Assay (AID 2283584).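 As to AC50: XTT signal for cell number as viability in transfected HepG2 cells; cells exposed to compound for 24 h before reading; active means loss of viability signal versus DMSO baseline.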 In outline:
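Transfect HepG2 with GAL4-UAS reporter units, dose compound, incubate 24 h, then measure viable cell number by XTT. Fit concentration response against DMSO baseline.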

As to `Clc1sc(Cl)c(Cl)c1Cl`, the molecule was called inactive. With `NC(=O)Nc1ccc(Cl)cc1`, the result was inactive. For the molecule `CCCCCCCCCCCCSC`, the molecule was classed as inactive. `OC1C(O)C(O)C(O)C(O)C1O` (stereo not drawn): the call was inactive. In the case of `Nc1ccc(F)c([N+](=O)[O-])c1`, the molecule was classed as inactive. On the same count and under the same terms, as for `CC1(C)C(=O)N(Br)C(=O)N1Cl`, the entry is “inactive”; as for `CCC/C=C/C=O`, “inactive”.

As for `O=S(=O)(O)c1cccc2c(S(=O)(=O)O)cccc12`, the outcome was inactive. As to `OCCCCCO`, the outcome was inactive. For `Cc1ccc(C(=O)O)o1`, the molecule was classed as inactive. As to `CC(=O)/C=C/C1=C(C)CCCC1(C)C`, the molecule was called inactive.

On to `C=CCOc1nc(OCC=C)nc(OCC=C)n1`, for which the outcome was inactive. Still for that read-out and setting: as for `CCCCCCCCCCCCCCCC(=O)OC[C@H](O)[C@H]1OC(=O)C(O)=C1O`, the entry is “inactive”.

With `CC(C)(CO)[N+](=O)[O-]`, the outcome was inactive. Take `N#Cc1nc(Cl)c(Cl)c(Cl)c1Cl`: the AC50 was 56.8 µM (active). As for `COc1c(Cl)c(Cl)c(Cl)c(Cl)c1Cl`, the call was inactive. `O=C(COc1ccc(Cl)cc1)N1CCN(Cc2ccc3c(c2)OCO3)CC1`: the call was inactive. On to `O=C[C@H](O)[C@H](O)[C@H](O)CO`, for which the outcome was inactive.

On to `CC1(C)[C@H](C(=O)OCc2cccc(Oc3ccccc3)c2)[C@@H]1C=C(Cl)Cl`, for which the molecule was classed as inactive. For `CCCCCC(=O)OCCc1ccccc1`, the molecule was called inactive.

Take `O=C(O)C[C@H](O)C[C@H](O)/C=C/c1c(C2CC2)nc2ccccc2c1-c1ccc(F)cc1`: the outcome was inactive. Turning to `O=C(O)c1cn(C2CC2)c2cc(N3CCNCC3)c(F)cc2c1=O`, the molecule was called inactive.

For the molecule `CC(c1cc2ccccc2s1)N(O)C(N)=O` (stereo not drawn), the result was inactive.

The values above are taken from PubChem BioAssay (EPA / NIEHS).
